Assay outcomes deposited in PubChem BioAssay by NMMLSC.
Hits are enriched below; roughly 0.93% of the tested compounds scored in any of these assays.
RPL19A TOR yeast: modulators of TOR pathway RPL19A-GFP in S. cerevisiae | S. cerevisiae RPL19A-GFP strain, flow cytometry, 3 h; hits give low values | percent response vs DMSO, % at 10 µM | hit rate 0.3% among 330,000 | AID 2025;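 active means percent response vs DMSO below 50%; inconclusive means fewer than 70 events counted for the yeast strain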;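 further: median channel GFP fluorescence of the barcoded RPL19A-GFP strain; ratio of sample median GFP to plate DMSO average so 100% = DMSO; lower means less RPL19A-GFP as with rapamycin TOR inhibition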
AGP1 TOR yeast: modulators of TOR pathway AGP1-GFP in S. cerevisiae; S. cerevisiae AGP1-GFP multiplex flow cytometry, 3 h; GFP as percent of DMSO wells; GFP response vs DMSO, % at 10 µM; hit rate 0.02% among 320,000; AID 2066;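 active means GFP response relative to DMSO above a set limit, near screen average plus 3 SD, cut at about 150% in these data; inconclusive means fewer than 70 cells counted for the yeast strain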;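 further: median GFP channel fluorescence of the gated AGP1 strain per well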
CIT2-GFP yeast: yeast TOR pathway CIT2-GFP modulation | S. cerevisiae CIT2-GFP strain, flow cytometry, 3 h; 100 means same as DMSO wells | GFP response vs DMSO, % at 10 µM | hit rate 0.065% among 320,000;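 active means GFP response relative to DMSO above a set limit, near the screen mean plus 3 SD, cut at about 150% in these data; inconclusive means Fewer than 70 cells measured for a yeast strain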;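 further: ratio of well median GFP fluorescence to mean of DMSO wells on the plate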
LAP4-GFP MLPCN: alters LAP4-GFP fluorescence in TOR pathway yeast screen; S. cerevisiae LAP4-GFP multiplex, flow cytometry GFP, 3 h; median GFP as percent of DMSO wells; GFP response vs DMSO, % at 10 µM; AID 2023; hit rate 0.34% among 320,000;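 active means GFP response vs DMSO above a set limit, about the screen mean plus 3 SD, cut at about 150% in these data; inconclusive means under 70 cell events counted for the yeast strain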
MEP2-GFP yeast: modulators of TOR pathway MEP2-GFP in S. cerevisiae. GFP response vs DMSO, % at 10 µM. AID 2016. S. cerevisiae MEP2-GFP strain, flow cytometry GFP, 3 h; 100% = DMSO control level. hit rate 0.51% among 330,000;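 active means GFP response versus DMSO above a set limit, roughly screen mean plus 3 SD, cut at about 180% in these data; inconclusive means fewer than 70 cells counted for a yeast strain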;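 further: median GFP fluorescence of the barcode-gated MEP2-GFP cells per well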
An asterisk follows results filed as active; ? = inconclusive; · = no result shown; ! = not confirmed by another sample; [ ] = dose if it differs, or a comment.

SMILES	RPL19A TOR yeast	AGP1 TOR yeast	CIT2-GFP yeast	LAP4-GFP MLPCN	MEP2-GFP yeast
Cc1ccc(CNc2nc(N)c([N+](=O)[O-])c(Nc3ccc(F)cc3)n2)cc1	102.1	102.2	110.6	99.9	103.1
O=C(O)CSc1nnc(-c2cccc(S(=O)(=O)N3CCOCC3)c2)n1-c1cccc(Cl)c1	25.8*[may fluoresce violet]	?	?	?	?
O=C(C1CCN(Cc2ccc(F)cc2)CC1)N(CCO)Cc1ccccc1	66.9	24.1	?	81.9	421.8*[may fluoresce violet]
COc1ccc(C(=O)Nc2cccc(NC(=O)c3ccc(OC)c(OC)c3)n2)cc1OC	106.4	101.2	104.6	93.2	106.5
CNC(=O)C(=O)NCC1CCCN1S(=O)(=O)c1cccs1 (stereo unspecified)	105.3	114.2	108.6	107.1	105.8
O=C(CSc1nnc(-c2cccnc2)o1)Nc1ccccc1F	104.3	114.1	103.1	123.9	100.5
Cc1[nH]c2ccccc2c1/C=N/NC(=O)c1cc(-c2ccccc2)n[nH]1	45.7*[may fluoresce violet]	?	?	76.7	173.8
Cc1cc(Cl)ccc1OCC(O)CNCCc1ccc(S(N)(=O)=O)cc1 (stereo unspecified)	96.8	95.4	93.7	103.6	100.7
CCN(CC)S(=O)(=O)c1cc([N+](=O)[O-])ccc1NNC(=O)Nc1ccc(Cl)c(Cl)c1	52.6	?	?	114.6	376.4*[may fluoresce violet]
Clc1ccc(-c2nnnn2-c2ccc(Cl)cc2)cc1	73.1	131.3	124.4	162.3*	454.4*
CC(C)CNc1nc(N)c([N+](=O)[O-])c(NC2CCCCC2)n1	101.8	109.1	107.1	103.2	101.3
COc1ccc(-c2nnc(SCC(=O)NC3CCCCC3)o2)cc1	61.9	32.0	?	97.6	199.8*[may fluoresce violet]
O=C(NNS(=O)(=O)c1ccccc1)c1cnn(-c2ccccc2)c1-n1cccc1	78.8	·	?	100.5	196.3*[may fluoresce violet]
Fc1ccccc1N=C1NN=C(c2ccccc2)CS1	112.4	99.1	105.3	109.0	103.5
COC(=O)c1sc(-c2ccc(C(C)(C)C)cc2)cc1NC(=O)CCC(=O)O	39.7*	19.6	86.2	68.6	118.0
Clc1ccccc1N=C1NN=C(c2cccs2)CS1	92.3	92.9	90.1	154.8*	95.8
CC(=O)c1sc(C(C)(C)C)cc1NC(=O)CCC(=O)O	97.9	104.3	102.6	109.0	97.9
Cc1[nH]n(-c2ccccc2)c(=O)c1C(C[N+](=O)[O-])c1ccc(Cl)cc1 (stereo unspecified)	107.5	105.9	110.1	98.2	76.7
O=C(/C=C(\O)c1ccccc1)C(=O)NNC(=O)c1ccccc1[N+](=O)[O-]	63.3	12.5	?	95.9	201.6*[may fluoresce violet]
CCN(CC)C(=O)CC(c1cc(OC)c(OC)c(OC)c1)c1c(OC)cc(OC)c2c(-c3ccccc3)cc(=O)oc12 (stereo unspecified)	102.0	109.8	103.5	102.6	103.7
COc1ccc(C2=Nn3c(nnc3-c3cc(C)[nH]n3)SC2)cc1	18.4*[may fluoresce violet]	?	?	70.1	213.9*[may fluoresce violet]
COC(=O)CNC(=O)C(C)(C)Oc1ccc(Cl)cc1	91.0	91.0	97.2	·	95.6
Cc1ccc(C(C[N+](=O)[O-])Sc2ccc(N)cc2)cc1 (stereo unspecified)	89.4	96.5	89.9	200.5*	100.6
Cn1c(N)c(Sc2ccc([N+](=O)[O-])cc2)c(=O)n(C)c1=O	98.5	101.6	97.8	97.6	93.5
CC(C)(C)c1ccc2c(c1)C(=O)c1ccccc1C2=O	107.2	95.0	94.1	96.6	102.6
SMILES	RPL19A TOR yeast	AGP1 TOR yeast	CIT2-GFP yeast	LAP4-GFP MLPCN	MEP2-GFP yeast
Cc1[nH]c2ccccc2c1/C=N/NC(=O)Nc1ccccc1	23.7*[may fluoresce violet]	?	?	125.8	87.8
c1ccc(-c2n[nH]c(-c3ccccn3)n2)nc1	13.5*![may fluoresce violet]	?	?	87.1	179.6*![may fluoresce violet]
Cc1cc(C)c2nc(N3C(=O)C(O)=C(C(=O)c4ccco4)C3c3ccco3)sc2c1 (stereo unspecified)	52.3	?	?	89.2	315.3*[may fluoresce violet]
CCc1nnc(NC(=O)c2ccc(-c3cc(C(F)(F)F)ccc3Cl)o2)s1	64.3	24.7	?	91.4	179.7*[may fluoresce violet]
Cc1ccccc1C(=O)NNC1=NCCC1	·	96.1	99.2	94.5	97.7
O=C(O)CCC(NC(=O)OCc1ccccc1)C(=O)O (stereo unspecified)	97.8	99.4	98.5	107.1	103.6
